# Bioassay records: PubChem, National Center for Advancing Translational Sciences (NCATS)
# Compounds with a hit are over-represented: about 7.5% of the library has one in this group of screens.
# Rab9 prom act: qHTS Assay for Rab9 Promoter Activators. Huh7 Rab9 promoter-luciferase reporter, luminescence, 24 h. actives 2.8% (n = 320,000). Potency, µM (highest dose often 9.22 µM), usual class: activators; also: nearly all actives have a fitted effect of over 60% in size
#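 Luminescence read-out: Huh7 cells stably expressing Rab9-luciferase, treated 24 h with compound at 37 °C, then lysed with luciferase reagent for 10 min at ambient before reading.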
# NPC1 promoter act: qHTS Assay for NPC1 Promoter Activators; actives 2.4% (n = 320,000); AID 485313, 2010; Huh7 NPC1 promoter luciferase reporter, 24 h; Potency, µM (top dose mostly 9.22 µM), usual class: activators; also: nearly all actives have a fitted effect of over 60% in size
#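 In 1536-well qHTS, Huh7 cells harboring an NPC1 promoter–luciferase construct received compound for 24 h; activation was quantified by luminescence following luciferase reagent addition.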
# ELG1 genotoxic: qHTS screen for small molecules that induce genotoxicity in human embryonic kidney (HEK293T) cells expressing luciferase-tagged ELG1; HEK293T ELG1-luciferase reporter, luminescence, 16 h; Potency, µM (top dose mostly 46 µM), most hits filed as activators; actives 1.3% (n = 330,000); AID 504466, 2011; also: nearly all actives have a fitted effect of over 60% in size
#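 Screening used a luciferase reporter fused to human ELG1 in HEK293T cells. Luminescence was read on a CCD plate imager after 16 hr exposure and 30 min ONE-Glo incubation.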
# SMN2 splice enh: qHTS Assay for Enhancers of SMN2 Splice Variant Expression | actives 2.8% (n = 210,000) | Potency, µM (top dose mostly 46.1 µM), actives largely listed as activators | HEK293 SMN2-luciferase splicing reporter, luminescence, 30-36 h | AID 1458, 2008; also: nearly all actives have a fitted effect of over 55% in size
#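 HEK293 cells carry an SMN2 […]–luciferase reporter in which exon 7 inclusion puts luciferase in frame. Cells were plated 10-12 h before compound addition, then incubated 30-36 h at 37C. ONE-Glo luminescence was read; sodium butyrate at 4.5 mM final served as control.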
# FLuc modulator: qHTS profiling assay for firefly luciferase inhibitor/activator using purifed enzyme and Km concentrations of substrates (counterscreen for miR-21 project). Luciferin 4-monooxygenase (Photinus pyralis), P08659. purified FLuc, Km substrates, luminescence inhibition. Potency, µM (series often up to 57.5 µM), actives largely listed as inhibitors. actives 6.9% (n = 360,000). AID 588342, 2011; also: nearly all actives have a fitted effect of over 55% in size
# Target sequence (P08659 whole entry, looked up): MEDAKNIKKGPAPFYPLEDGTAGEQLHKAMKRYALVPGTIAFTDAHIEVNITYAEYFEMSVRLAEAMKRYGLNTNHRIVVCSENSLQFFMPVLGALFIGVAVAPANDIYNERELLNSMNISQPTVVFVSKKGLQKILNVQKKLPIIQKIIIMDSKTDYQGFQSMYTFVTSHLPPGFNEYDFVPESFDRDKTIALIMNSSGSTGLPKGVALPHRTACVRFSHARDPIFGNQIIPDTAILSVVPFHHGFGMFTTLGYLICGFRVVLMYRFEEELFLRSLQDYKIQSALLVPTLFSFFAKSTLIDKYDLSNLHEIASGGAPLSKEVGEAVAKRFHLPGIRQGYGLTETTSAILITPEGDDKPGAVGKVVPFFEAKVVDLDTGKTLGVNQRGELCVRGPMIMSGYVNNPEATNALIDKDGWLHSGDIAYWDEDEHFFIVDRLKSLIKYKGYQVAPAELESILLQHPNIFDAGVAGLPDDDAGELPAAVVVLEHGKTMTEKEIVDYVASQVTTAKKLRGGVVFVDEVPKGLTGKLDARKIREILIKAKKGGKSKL
#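 Purified P. pyralis luciferase (10nM final) with 10uM D-luciferin and 10uM ATP (Km levels) in 50mM Tris acetate pH 7.5, 10mM Mg acetate, 0.01% Tween-20, 0.05% BSA; qHTS 6-point titration, ~60 µM downward; luminescence read.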
# Numbers stand for hits; - = inactive; ? = inconclusive; . = not tested or not shown; [ ] = another dose, or the depositor's remark. Calls follow the shape of the dose curve; as a rule, active = well fitted curve in the direction sought with a large enough effect; inconclusive = small, poorly fitted or top-dose-only effect, or another doubt; inactive = no such curve, though single readings can be large; an effect the other way counts as inactive or inconclusive.
SMILES,Rab9 prom act,NPC1 promoter act,ELG1 genotoxic,SMN2 splice enh,FLuc modulator
COc1ccc(Nc2nc3ccccc3nc2NS(=O)(=O)c2ccc(NC(C)=O)cc2)cc1,-,-,-,.,15µM
CN(CC(=O)Nc1ccc(Cl)cc1)C(=O)CNC(=O)c1cccs1,-,-,-,.,-
Cc1cccc(C)c1OCCn1nnc2ccccc21,-,-,-,.,-
FCCCOc1ccc(-c2nccc(-c3ccccn3)n2)cc1,-,-,?,.,19µM
CC(=O)OCC(=O)c1c[nH]c2ccccc12,-,-,-,-,-
CCOc1ccc(N=C(C)C2=C(O)c3ccccc3C2=O)cc1,1.26µM,0.794µM,?,.,1.35µM
CC(C)(C)c1ccc(C(=O)NCCC(=O)Nc2cc(Cl)ccc2N2CCOCC2)cc1,-,-,-,.,21µM
C=CCn1c(SCC(=O)Nc2nccs2)nnc1-c1ccco1,-,-,-,-,-
N#Cc1c(NC(=O)c2ccc([N+](=O)[O-])o2)sc2c1CCC2,1.58µM,1.58µM,?,.,4.78µM
O=C(CSCCO)N1CCc2ccccc21,-,-,-,-,-
COc1ccc(C(=O)Nc2ccc(C(=O)OCc3cc(=O)n4nc(C(C)C)sc4n3)cc2)cc1,.,.,.,.,-
O=C(CSc1nnc(-c2cccnc2)o1)Nc1ccccc1Br,-,-,-,.,-
Cc1cc(C(=O)OCC(=O)NC2CCC(C)CC2)c(C)o1 (stereo not given),-,-,-,.,-
CN(C)c1ccc(/C=N/NC(=O)c2cccc(N3CCCC3=O)c2)cc1,-,-,-,-,10.7µM
c1ccc(Oc2cc(-c3ccccc3)ncn2)cc1,?,?,?,?,15µM
O=C(NCc1cccs1)c1ccccc1,-,-,-,-,-
COC(=O)C1CCN(c2cc(Cl)nc(N)n2)CC1,-,-,-,-,-
CCOC(=O)N1CCc2c(sc(NCc3ccc(OCC)cc3)c2C(=O)Nc2ccc(OC)cc2OC)C1,.,.,.,.,15.1µM
CCc1ccc(NC(=O)Cn2nnc(C(=O)NCCc3ccccc3)c2N)cc1,.,.,.,-,-
O=C1C2C3C=CC(C3)C2C(=O)N1c1ccncc1 (stereo not given),-,-,-,-,-
O=C1/C(=C/c2cccs2)N=C(c2cccs2)N1Nc1ccccc1,-,-,-,-,24µM
CC(C)n1cc(NC(=O)COc2ccccc2Cl)cn1,-,-,-,.,-
Nc1ccc(O)c2c(=O)cc(-c3ccccc3Cl)oc12,2.82µM,2.82µM,?,11.2µM,2.69µM
O=C(Oc1ccccc1C(=O)Nc1ccccc1)c1ccccc1Br,-,-,?,-,16.9µM
COc1ccc(C(c2c(C)n(C)n(-c3ccccc3)c2=O)c2c(C)n(C)n(-c3ccccc3)c2=O)cc1OC,-,-,-,.,-
SMILES,Rab9 prom act,NPC1 promoter act,ELG1 genotoxic,SMN2 splice enh,FLuc modulator
O=C(CSc1nnc2ccccn12)Nc1ccc2c(c1)OCCO2,2.5µM,?,?,.,?
CCOC(=O)C1CCCN(C(=O)CC(C)c2ccccc2)C1 (stereo not given),2µM,2.8µM,?,?,?
COc1ccc(NC(=O)Nc2nnc(-c3cccs3)s2)cc1,3.98µM,4.47µM,-,.,?
Cc1ccc(S(=O)(=O)N2C(=O)c3cccc4cccc2c34)cc1,-,-,-,.,-
O=C(NNC(=O)c1ccccc1Cl)c1ccncc1,-,-,-,-,-
Cc1ccc(CN2CCN(CC(=O)NCc3ccccc3)CC2)cc1,-,-,-,.,-
COCCOC(=O)c1c(C)oc2ccc(OC(=O)c3ccco3)cc12,-,-,-,-,23.9µM
O=C(NC1=NCCS1)c1cc(-c2cccs2)nc2ccccc12,-,-,-,.,12µM
COc1cccc(C(=O)/C=C/c2ccc(OCC#N)c(OC)c2)c1,-,-,-,-[1.84 µM],?
COCCn1c(SCC(=O)c2cc(C)n(C)c2C)nc2ccccc2c1=O,-,-,-,-,?
O=C(/C=C/c1cccs1)Nc1nccs1,2.2µM,1.8µM,18µM,13µM,?
O=C1/C(=C/c2cccc([N+](=O)[O-])c2)CCc2ccccc21,-,-,-,-,9.5µM
COc1ccc(NC(=O)CSc2nnc(-c3ccccc3Cl)n2Cc2ccco2)c(OC)c1,-,-,-,.,-
O=C(N/N=C/c1cc(Br)ccc1O)c1cccc(N2CCCC2=O)c1,-,-,?,-,16.9µM
O=C(OCc1nc2ccccc2s1)c1ccc(Br)s1,-,-,-,-,19µM
COC(=O)[C@@H](Cc1c[nH]c2ccccc12)NC(=O)c1ccc2c(c1)OCO2,-,-,?,.,0.48µM
CC(=O)c1cc(C#N)c(NCCCN(C)C)nc1C,-,-,-,-,-
CCN1C=CC(=C2C(=O)c3ccccc3C2=O)C=C1,0.0003µM,0.0002µM,?,0.25µM,0.085µM
CCc1cc(CNC(=O)CCc2nnc(CCCc3ccccc3)o2)on1,3.5µM,?,18µM,16µM,19µM
Cn1ncc(Cl)c1C(=O)NC(=S)Nc1sc2c(c1C#N)CCCCC2,-,-,-,-,12µM
NC(=O)C1CC(=O)N(c2ccc(OCC(=O)Nc3ccc(F)cc3)cc2)C1 (stereo not given),-,-,-,.,-
CCOc1ccc(S(=O)(=O)c2c(C(=O)c3ccc(C)cc3)cnc3cc4c(cc23)OCCO4)cc1,-,-,-,-,-
COc1ccc(-n2nc(C(=O)Nc3cc(OC)c(OC)c(OC)c3)c(=O)n(C)c2=O)cc1,.,.,.,.,-
COc1ccc(-n2cc(CN3CCCC3)c(-c3cccc(F)c3)n2)cc1,-,-,-,.,?
CCCCNc1c([N+](=O)[O-])cc(C)cc1[N+](=O)[O-],-,-,-,-,-
SMILES,Rab9 prom act,NPC1 promoter act,ELG1 genotoxic,SMN2 splice enh,FLuc modulator
CN(C)/C=C/C(=O)c1ccc(Cl)cc1Cl,-,-,-,-,-
Cc1ccccc1NC(=O)[C@H](CSCc1ccccc1)N1Cc2ccccc2C1=O,.,.,.,-,-
Cc1ccc2nc(Nc3ccc4[nH]c(=O)[nH]c4c3)c(-n3nc(C)cc3C)nc2c1,?,-,?,18µM,0.85µM
COC(=O)c1cc(-c2ccccc2)on1,-,-,-,-,17µM
CCn1c(C)nc2cc(C(=O)N/N=C(\C)c3ccccc3O)ccc21,?,?,-,?,13.5µM
Cc1ccc(C(=O)OCc2nc3ccsc3c(=O)[nH]2)o1,-,-,-,.,-
CCC(=O)N(Cc1cc2c(C)cc(C)cc2[nH]c1=O)C1CCCCC1,-,-,-,?,-
CC1CCc2nc(NC(=O)C3CCCO3)sc2C1 (stereo not given),0.5µM,0.5µM,1.2µM,2µM,2.1µM
